# Records with an inconclusive call do not appear. Entries that show only a call come without a potency. Values without a mark were called inactive. The source made the active and inactive calls. Calls follow the shape of the dose curve; as a rule, active = well fitted curve in the direction sought with a large enough effect; inconclusive = small, poorly fitted or top-dose-only effect, or another doubt; inactive = no such curve, though single readings can be large; an effect the other way counts as inactive or inconclusive.
# Experiments:
# MCC-13 = experiment: qHTS assay to identify novel small-molecules to repurpose for Merkel cell carcinoma treatment (AID 1296009); settings: MCC and control cell lines, CellTiter-Glo viability, 72 h; series mostly up to 46 µM; also: nearly all actives have a fitted effect of over 60% in size
# Procedure, shortened: (§1)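 After compound transfer in DMSO, plates were kept 72 hr at 37 degree celsius. Luminescent ATP signal from CellTiter-Glo served as viability measure, normalized against DMSO and no-cell controls.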
# MCC-26 = experiment: as above; settings: MCC and control cell lines, CellTiter-Glo viability, 72 h; series mostly up to 46 µM
# Procedure, shortened: as §1
# MKL-1 = experiment: as above; settings: MCC and control cell lines, CellTiter-Glo viability, 72 h; series mostly up to 46 µM
# Procedure, shortened: as §1
# MKL-2 = experiment: as above; settings: MCC and control cell lines, CellTiter-Glo viability, 72 h; series mostly up to 46 µM
# Procedure, shortened: as §1
# UISO = experiment: as above; settings: MCC and control cell lines, CellTiter-Glo viability, 72 h; series mostly up to 46 µM
# Procedure, shortened: as §1
# WaGa = experiment: as above; settings: MCC and control cell lines, CellTiter-Glo viability, 72 h; series mostly up to 46 µM
# Procedure, shortened: as §1
# C33A = experiment: Primary qHTS to identify gynecologic anti-cancer compounds using libraries of approved drugs and bioactive compounds (AID 1345084); settings: Gynecologic cancer cell panel viability, ATPlite luminescence, 48 h; series mostly up to 57.5 µM; also: nearly all actives have a fitted effect of over 55% in size
# Procedure, shortened: (§2)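 Five-concentration response, 48 h; readout is ATP-driven luciferase luminescence.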
# CASKI = experiment: as above; settings: Gynecologic cancer cell panel viability, ATPlite luminescence, 48 h; series mostly up to 57.5 µM
# Procedure, shortened: as §2
# Es-2 = experiment: as above; settings: Gynecologic cancer cell panel viability, ATPlite luminescence, 48 h; series mostly up to 57.5 µM
# Procedure, shortened: as §2
# HeLa = experiment: as above; settings: Gynecologic cancer cell panel viability, ATPlite luminescence, 48 h; series mostly up to 57.5 µM
# Procedure, shortened: as §2
# Hek293T = experiment: as above; settings: Gynecologic cancer cell panel viability, ATPlite luminescence, 48 h, control line for the selectivity index; series mostly up to 57.5 µM
# Procedure, shortened: as §2
# JEG-3 = experiment: as above; settings: Gynecologic cancer cell panel viability, ATPlite luminescence, 48 h; series mostly up to 57.5 µM
# Procedure, shortened: as §2
# OV90 = experiment: as above; settings: Gynecologic cancer cell panel viability, ATPlite luminescence, 48 h; series mostly up to 57.5 µM
# Procedure, shortened: as §2
# PA-1 = experiment: as above; settings: Gynecologic cancer cell panel viability, ATPlite luminescence, 48 h; series mostly up to 57.5 µM
# Procedure, shortened: as §2
# SKOV3 = experiment: as above; settings: Gynecologic cancer cell panel viability, ATPlite luminescence, 48 h; series mostly up to 57.5 µM
# Procedure, shortened: as §2
# Tov-21-G = experiment: as above; settings: Gynecologic cancer cell panel viability, ATPlite luminescence, 48 h; series mostly up to 57.5 µM
# Procedure, shortened: as §2
# Tov112D = experiment: as above; settings: Gynecologic cancer cell panel viability, ATPlite luminescence, 48 h; series mostly up to 57.5 µM
# Procedure, shortened: as §2
# [1] = Drug repurposing screens with cells derived from glioblastoma tumor samples (AID 1345199); settings: GBM patient neurospheres viability, ATP luminescence, 48 h; also: nearly all actives have a fitted effect of over 40% in size
# Procedure, shortened: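 Four patient lines of CD133+ GBM neurospheres were screened at several concentrations; hits were retested in those lines plus three slower-growing GBM lines, using 48-hour treatment and ATP-based viability.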
# CAOV3 = experiment: Primary qHTS to identify gynecologic anti-cancer compounds using libraries of approved drugs and bioactive compounds (AID 1345084); settings: Gynecologic cancer cell panel viability, ATPlite luminescence, 48 h; series mostly up to 57.5 µM; also: nearly all actives have a fitted effect of over 55% in size
# Procedure, shortened: as §2
# [2] = at 45.9 µM (top of the series), tumour line B
# [3] = at 45.9 µM (top of the series), tumour line D
# [4] = at 46 µM (top of the series), tumour line A
# [5] = at 46.1 µM (top of the series), tumour line C
# [6] = at 20 µM (top of the series), tumour line C
# [7] = at 21.2 µM (top of the series), tumour line B
# [8] = at 21.2 µM (top of the series), tumour line D
# Potency is read from the fitted curve at half-maximal effect.
compound,measurement,setting,value
C[C@H](CCC(=O)O)[C@H]1CC[C@H]2[C@@H]3C(=O)C[C@@H]4CC(=O)CC[C@]4(C)[C@H]3CC(=O)[C@]12C,Potency,MCC-13,inactive
same,Potency,MCC-26,inactive
same,Potency,MKL-1,inactive
same,Potency,MKL-2,inactive
same,Potency,UISO,inactive
same,Potency,WaGa,inactive
same,Potency,C33A,inactive
same,Potency,CASKI,inactive
same,Potency,Es-2,inactive
same,Potency,HeLa,inactive
same,Potency,Hek293T,inactive
same,Potency,JEG-3,inactive
same,Potency,OV90,inactive
same,Potency,PA-1,inactive
same,Potency,SKOV3,inactive
same,Potency,Tov-21-G,inactive
same,Potency,Tov112D,inactive
same,"activity, negative = cell killing",[1]; [2],-0.788%
same,"activity, negative = cell killing",[1]; [3],-14.6%
same,"activity, negative = cell killing",[1]; [4],-2.78%
same,"activity, negative = cell killing",[1]; [5],3.71%
CC(=O)OCC(=O)[C@@]12N=C(C)O[C@@H]1C[C@H]1[C@@H]3CCC4=CC(=O)C=C[C@]4(C)[C@H]3[C@@H](O)C[C@@]12C,Potency,MCC-13,inactive
same,Potency,MCC-26,inactive
same,Potency,MKL-1,inactive
same,Potency,MKL-2,inactive
same,Potency,UISO,inactive
same,Potency,WaGa,inactive
same,Potency,C33A,inactive
same,Potency,CASKI,inactive
same,Potency,Es-2,inactive
same,Potency,HeLa,inactive
same,Potency,Hek293T,inactive
same,Potency,JEG-3,inactive
same,Potency,OV90,inactive
same,Potency,PA-1,inactive
same,Potency,SKOV3,inactive
same,Potency,Tov-21-G,inactive
same,Potency,Tov112D,inactive
same,"activity, negative = cell killing",[1]; [2],-9.58%
same,"activity, negative = cell killing",[1]; [3],-6.5%
same,"activity, negative = cell killing",[1]; [4],-6.46%
same,"activity, negative = cell killing",[1]; [5],-22.2%
C[n+]1c2cc(N)ccc2cc2ccc(N)cc21 (tested in a mixture with another compound),Potency,MCC-13,11.9 µM (active)
same,Potency,MCC-26,15 µM (active)
same,Potency,MKL-1,2.99 µM (active)
same,Potency,MKL-2,0.75 µM (active)
same,Potency,UISO,2.99 µM (active)
same,Potency,WaGa,1.5 µM (active)
same,Potency,Es-2,15.8 µM (active)
same,Potency,HeLa,8.91 µM (active)
same,Potency,Hek293T,10 µM (active)
same,Potency,PA-1,5.01 µM (active)
same,Potency,SKOV3,12.6 µM (active)
same,Potency,Tov-21-G,28.2 µM (active)
same,"activity, negative = cell killing",[1]; [5],-16%
same,Potency,[1]; tumour line A,35.5 µM (active)
same,Potency,[1]; tumour line B,11.2 µM (active)
same,Potency,[1]; tumour line D,5.01 µM (active)
CCN(CC)CCOC(=O)C(c1ccccc1)C1CCCCC1 (stereo not drawn),Potency,MCC-13,inactive
same,Potency,MCC-26,inactive
same,Potency,MKL-1,inactive
same,Potency,UISO,inactive
same,Potency,WaGa,inactive
same,Potency,C33A,inactive
same,Potency,CAOV3,inactive
same,Potency,CASKI,inactive
same,Potency,Es-2,inactive
same,Potency,HeLa,inactive
same,Potency,Hek293T,inactive
same,Potency,JEG-3,inactive
same,Potency,PA-1,inactive
same,Potency,SKOV3,inactive
same,Potency,Tov-21-G,inactive
same,Potency,Tov112D,inactive
same,"activity, negative = cell killing",[1]; [2],-15%
same,Potency,[1]; tumour line A,20 µM (active)
CC(=O)c1ccc2c(c1)N(CCCN1CCC(CCO)CC1)c1ccccc1S2,Potency,MCC-13,inactive
same,Potency,MCC-26,inactive
same,Potency,MKL-1,inactive
same,Potency,MKL-2,21.1 µM (active)
same,Potency,C33A,inactive
same,Potency,Es-2,inactive
same,Potency,HeLa,inactive
same,Potency,Hek293T,inactive
same,Potency,JEG-3,inactive
same,Potency,SKOV3,inactive
same,Potency,Tov-21-G,inactive
same,Potency,Tov112D,inactive
same,"activity, negative = cell killing",[1]; [6],17.8%
same,"activity, negative = cell killing",[1]; [7],-21.7%
same,Potency,[1]; tumour line A,11.2 µM (active)
CCCCOc1ccc(C(=O)CCN2CCCCC2)cc1,Potency,MCC-13,inactive
same,Potency,MCC-26,inactive
same,Potency,MKL-1,9.44 µM (active)
same,Potency,MKL-2,2.66 µM (active)
same,Potency,WaGa,23.7 µM (active)
same,Potency,C33A,inactive
same,Potency,CASKI,inactive
same,Potency,HeLa,inactive
same,Potency,JEG-3,inactive
same,Potency,OV90,inactive
same,Potency,PA-1,inactive
same,Potency,Tov-21-G,inactive
same,Potency,Tov112D,inactive
same,"activity, negative = cell killing",[1]; [6],-2.49%
same,Potency,[1]; tumour line A,4.47 µM (active)
COc1cc(-c2ccc(=O)[nH]n2)ccc1OC(F)F,Potency,MCC-13,inactive
same,Potency,MCC-26,inactive
same,Potency,MKL-1,inactive
same,Potency,MKL-2,inactive
same,Potency,WaGa,inactive
same,Potency,C33A,inactive
same,Potency,CASKI,inactive
same,Potency,Es-2,inactive
same,Potency,Hek293T,inactive
same,Potency,JEG-3,inactive
same,Potency,OV90,inactive
same,Potency,SKOV3,inactive
same,Potency,Tov-21-G,inactive
same,Potency,Tov112D,inactive
same,"activity, negative = cell killing",[1]; [2],-9.45%
same,"activity, negative = cell killing",[1]; [3],-28.9%
same,"activity, negative = cell killing",[1]; [5],-14.1%
C/C=C(/C(=C/C)c1ccc(O)cc1)c1ccc(O)cc1,Potency,MCC-13,inactive
same,Potency,MCC-26,inactive
same,Potency,MKL-1,inactive
same,Potency,MKL-2,inactive
same,Potency,UISO,inactive
same,Potency,C33A,inactive
same,Potency,CAOV3,inactive
same,Potency,CASKI,inactive
same,Potency,Es-2,inactive
same,Potency,HeLa,inactive
same,Potency,Hek293T,inactive
same,Potency,JEG-3,inactive
same,Potency,PA-1,inactive
same,Potency,Tov-21-G,inactive
same,Potency,Tov112D,inactive
same,"activity, negative = cell killing",[1]; [6],-5.62%
same,"activity, negative = cell killing",[1]; [7],-8.12%
same,"activity, negative = cell killing",[1]; [8],-22.4%
CCC(C(=O)OCCN(CC)CC)c1ccccc1 (stereo not drawn),Potency,MCC-13,inactive
same,Potency,MCC-26,inactive
same,Potency,MKL-1,inactive
same,Potency,MKL-2,inactive
same,Potency,UISO,inactive
same,Potency,WaGa,inactive
same,Potency,C33A,inactive
same,Potency,CASKI,inactive
same,Potency,Es-2,inactive
same,Potency,HeLa,inactive
same,Potency,Hek293T,inactive
same,Potency,OV90,inactive
same,Potency,PA-1,inactive
same,Potency,SKOV3,inactive
same,Potency,Tov-21-G,inactive
same,Potency,Tov112D,inactive
same,"activity, negative = cell killing",[1]; [2],-10.7%
same,"activity, negative = cell killing",[1]; [3],13.4%
same,"activity, negative = cell killing",[1]; [4],-28.5%
same,"activity, negative = cell killing",[1]; [5],0.404%
Cc1cc2c(cc1CC(=O)c1sccc1S(=O)(=O)Nc1onc(C)c1Cl)OCO2,Potency,MCC-13,inactive
same,Potency,MCC-26,inactive
same,Potency,MKL-1,inactive
same,Potency,MKL-2,inactive
same,Potency,UISO,inactive
same,Potency,WaGa,inactive
same,Potency,C33A,inactive
same,Potency,CASKI,inactive
same,Potency,Es-2,inactive
same,Potency,HeLa,inactive
same,Potency,Hek293T,inactive
same,Potency,JEG-3,inactive
same,Potency,OV90,inactive
same,Potency,PA-1,inactive
same,Potency,SKOV3,inactive
same,Potency,Tov-21-G,inactive
same,Potency,Tov112D,inactive
COc1c2occc2c(OC)c2c(=O)cc(C)oc12,Potency,MCC-13,inactive
same,Potency,MCC-26,inactive
same,Potency,MKL-1,inactive
same,Potency,MKL-2,inactive
same,Potency,UISO,inactive
same,Potency,WaGa,inactive
same,Potency,C33A,inactive
same,Potency,CASKI,inactive
same,Potency,Es-2,inactive
same,Potency,HeLa,inactive
same,Potency,JEG-3,inactive
same,Potency,OV90,inactive
same,Potency,PA-1,inactive
same,Potency,SKOV3,inactive
same,Potency,Tov-21-G,inactive
same,Potency,Tov112D,inactive
same,"activity, negative = cell killing",[1]; [6],-11.9%
same,"activity, negative = cell killing",[1]; [7],-15.3%
same,"activity, negative = cell killing",[1]; [8],-6.87%
Cc1onc(-c2c(Cl)cccc2Cl)c1C(=O)N[C@@H]1C(=O)N2[C@@H]1SC(C)(C)[C@@H]2C(=O)O,Potency,MCC-13,inactive
same,Potency,MCC-26,inactive
same,Potency,MKL-1,inactive
same,Potency,MKL-2,inactive
same,Potency,UISO,inactive
same,Potency,WaGa,inactive
same,Potency,C33A,inactive
same,Potency,CASKI,inactive
same,Potency,Es-2,inactive
same,Potency,HeLa,inactive
same,Potency,Hek293T,inactive
same,Potency,JEG-3,inactive
same,Potency,OV90,inactive
same,Potency,PA-1,inactive
same,Potency,SKOV3,inactive
same,Potency,Tov-21-G,inactive
same,Potency,Tov112D,inactive
same,"activity, negative = cell killing",[1]; [2],-4.57%
same,"activity, negative = cell killing",[1]; [3],-12.2%
same,"activity, negative = cell killing",[1]; [4],-8.27%
same,"activity, negative = cell killing",[1]; [5],12.2%
